# RecA splice inh – blocks M. tuberculosis RecA intein splicing; inhibition, % (concentration not given with the values); 290,000 compounds, 0.75% hits; cell-free RecA intein splicing, fluorescence; in the data active = inhibition above about 30%;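 also: 0% = vehicle wells and 100% = reference inhibitor control wells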
# Mtb RmlCD inh – M. tuberculosis RmlC/RmlD inhibition; 160,000 compounds, 0.03% hits; RmlC+RmlD coupled enzyme assay, percent inhibition; primary screen in compound mixtures; inhibition, % at 3.6 µM; P9WH09+P9WH11; in the data active = inhibition mostly above about 34%, no sharp cut-off
# GFP chromophore – counter-screen GFP chromophore formation inhibition. EC50, µM. AID 434968. cell-free GFP chromophore formation, fluorescence. 2,100 compounds, 83% hits. shares compounds with RecA splice inh; call rule not given here
# The depositor's hits bear a star; i = inactive; x = not tested or not shown. A selection: hits, their analogues and other compounds. The true share with any hit is near 0.77%.
SMILES,RecA splice inh,Mtb RmlCD inh,GFP chromophore
O=C(CCl)Oc1ccc2occ(C(=O)c3cccs3)c2c1,32*,7,25*
Cc1ccc(Sc2c(C)[nH]n(C(C)(C)C)c2=O)cc1,50*,-10,40*
COC(=O)CN1C(=O)C2(C(C#N)=C(N)Oc3c2c(C)nn3-c2ccccc2)c2ccccc21 (stereo not given),75*,-10,15*
CCCc1cc(=O)[nH]c(SCC(=O)c2cc(C)n(CC(F)(F)F)c2C)n1,2,-3,x
CCOc1ccccc1NC(=O)Nc1ccc2c(c1)OCO2,-3,x,x
COc1ccc(OC(=O)c2cc3cc(Cl)ccc3oc2=O)cc1,-3,x,x
CCCCCC(=O)O[C@]1(C(C)=O)CC[C@H]2[C@@H]3CCC4=CC(=O)CC[C@]4(C)[C@H]3CC[C@@]21C,33*,x,>38
Cc1cc(C)n(-c2ncc3c(n2)N(CCO)CCOC3=O)n1,-2,1,x
CN1CCN(C2=C(Cl)C(=O)N(c3ccc(Cl)cc3)C2=O)CC1,33*,x,0.16*
CCc1nnc(NS(=O)(=O)c2ccc(NC(=S)NC(=O)/C=C/c3ccccc3)cc2)s1,0,6,x
CCOC(=O)C1=C(C)NC(SCC(N)=O)=C(C#N)C1c1cccs1 (stereo not given),0,x,x
CCCCN(C(=O)c1ccc([N+](=O)[O-])o1)c1c(N)n(CC(C)C)c(=O)[nH]c1=O,-65,x,x
CC(C)(O)C(=O)N/N=C\c1ccc(OC/C=C/c2ccccc2)cc1,1,x,x
COc1ccc(OC)c(C(=O)c2c(C)oc3cc([N+](=O)[O-])c(O)c([N+](=O)[O-])c23)c1,10,x,x
COC(=O)c1cc(NC(=O)Nc2ccccc2OC)cc(C(=O)OC)c1,40*,x,>38
COc1ccc2[nH]c(CN3CCC(CO)(CCOc4ccccc4)CC3)c(C)c2c1,40*,-11,>38
Cc1ccccc1OCC1CN(CN2CCOCC2)C(=O)O1 (stereo not given),5,x,x
COc1cc(/C=N/Nc2cc(C)nc(N)n2)ccc1O,-2,x,x
COc1cc(/C=C(\C#N)c2nc3ccccc3o2)ccc1O,34*,31,17*
CC1(C)CC(NC(=O)COc2ccc3ccc(=O)oc3c2)CC(C)(C)N1,-3,x,x
CSc1cccc(NC(=S)NCCCO)c1,1,x,x
O=[N+]([O-])c1cccc(CN2C[C@@]34C=C[C@@H](C[C@@H]3S2(=O)=O)O4)c1,-2,x,x
Cc1cccc(NC(NC(=O)c2ccccn2)C(Cl)(Cl)Cl)c1 (stereo not given),4,x,x
C#CC(=O)N(c1cc(OC)ccc1OC)C(C(=O)NC1CCCC1)c1cccs1 (stereo not given),31*,x,2.9*
CCOC(=O)C1CCCN(C(=O)c2cc3ncc(Br)cn3n2)C1 (stereo not given),1,x,x
SMILES,RecA splice inh,Mtb RmlCD inh,GFP chromophore
C/C(CC(=O)NC1CCCC1)=N\NC(=O)Cc1cccs1,-1,21,x
CC(=O)Oc1ccc2occ(C(=O)c3cccs3)c2c1,0,x,x
Cc1nn(-c2ccccc2)c(Cl)c1/C=C1\SC(=S)N(CCCCCC(=O)O)C1=O,37*,13,28*
CC(C)Oc1cccc(C(=O)C2CCCN(Cc3cccn3-c3cccnc3)C2)c1 (stereo not given),4,3,x
Cc1ccc(Sc2c([N+](=O)[O-])ncn2C)cc1,53*,-4,>38
c1cc2cn[nH]c2cc1NC1CCCCCC1,89*,x,16*
O=[N+]([O-])c1ccc(O)c(C=Nc2cccc3ccccc23)c1,2,x,x
CSc1nc(-c2ccccc2)nn1C(=O)c1ccc(Cl)cc1,57*,14,>38
O=C1NCN(c2ccccc2)C12CCNCC2,-1,-4,x
Cc1c(Cl)cccc1NC(=O)Nc1cc(C(C)(C)C)on1,1,x,x
O=C(Cc1ccccc1[N+](=O)[O-])NCCCN1CCOCC1,0,6,x
N/C(=N\c1nc2c(c(=O)[nH]1)CCCC2)Nc1ccc(Oc2ccccc2)cc1,0,x,x
CC1=NN(c2ccccc2)C(=O)/C1=C\c1cc(C)n(-c2ccccc2)c1C,0,8,x
C=CCSC(=C(C#N)C#N)c1cc2c([nH]1)CCCC2,70*,-15,17*
Cc1ccc(-n2c(-c3ccco3)nc3c(cnn3-c3ccc(C)cc3)c2=O)cc1,3,x,x
CC(=O)NN1C(=O)/C(=C/c2ccc(C(C)C)cc2)SC1=S,7,x,x
O=C(Nc1ccccc1Cl)C(Cl)C(=O)c1ccccc1 (stereo not given),x,11,x
O=C(COc1coc(CN2CCCc3ccccc32)cc1=O)Nc1cccc([N+](=O)[O-])c1,-3,x,x
CCOC(=O)C1=C(C)OC(N)=C(C#N)C1c1c(C)nn(-c2ccc(C)cc2)c1Cl (stereo not given),-2,8,x
CC1=NN(Cc2ccccc2)C(=O)C1,89*,x,7.6*

# High-throughput results from PubChem.
